esBAF inh: SWI/SNF esBAF complex inhibition | AID 602393 | reporter increase, % at 12.5 µM | mouse ES cells, Bmi1-luciferase knock-in reporter, 24 h; 100% = twice the neutral-well signal | 2% of 350,000 active; in the data active = activation above about 40%;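 also: a rise in the Bmi1 reporter signal indicates esBAF inhibition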
697 NFkB inh: lowers PMA/ionomycin-induced NF-kB signal in 697 B cells; 697 B-cell NF-kB luciferase reporter, 16 h; inhibition, % at 4 µM; 0.33% of 330,000 active; in the data active = inhibition above about 35%
Jurkat NFkB inh: inhibitors of the PMA/ionomycin-induced NF-kB reporter in Jurkat cells; PMA/ionomycin-induced NF-kB luciferase reporter, luminescence; inhibition, % at 4 µM; 0.53% of 330,000 active; in the data active = inhibition above about 50%
Gli-Sufu antag: Gli-Sufu pathway antagonism. Sufu-KO-LIGHT fibroblasts, Gli luciferase reporter luminescence. inhibition, % at 5 µM. 0.74% of 340,000 active;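 active = inhibition above about 55%, limit read from the data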
SMARCA2 act: activators of SMARCA2 function; 1% of 370,000 active; MG213 cells, MMTV-luciferase reporter, dexamethasone, overnight; activation, % at 9.1 µM; AID 652017; in the data active = activation above about 7.8%
Gli antag conf: confirmation of Gli-SUFU pathway antagonists. shares compounds with Gli-Sufu antag. 40% of 2,500 active. Sufu-KO-LIGHT cells, Gli luciferase reporter, luminescence. inhibition, % at 5 µM;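 active = mean inhibition at 5 µM reaching about 45%, limit read from the data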
Gli cytotox: counter-screen for Gli-SUFU antagonists: cytotoxicity | Sufu-KO-LIGHT cells cytotoxicity, ATP luminescence | cytotoxicity, % at 5 µM | shares compounds with Gli-Sufu antag | 32% of 2,500 active;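 active = mean cytotoxicity at 5 µM above about 25%, limit read from the data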;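 also: cells exposed to compound overnight for roughly 16 to 18 hours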
Wnt3a cs: inhibits Wnt3a reporter, counter-screen for Gli-SUFU antagonists; shares compounds with Gli-Sufu antag; Wnt-LIGHT cells, Wnt3a-driven luciferase reporter, luminescence; inhibition, % at 6.25 µM; 20% of 2,500 active;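 active = mean inhibition above about 25%, limit read from the data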
Numbers stand for hits. Rows were chosen to be rich in hits. Some 3.3% of all compounds tested hit in one or more screens of this group.

Screening CC1CCC[C@H](O)CCCCCc2cc(O)cc(O)c2C(=O)O1 (stereo partly drawn) returned esBAF inh inactive, 697 NFkB inh inactive, Jurkat NFkB inh inactive, Gli-Sufu antag inactive and SMARCA2 act inactive.
Screening COc1cc(C2c3cc4c(c(O)c3CC3COC(=O)C32)OCO4)cc(OC)c1OC (stereo not drawn) returned Gli-Sufu antag 62, SMARCA2 act inactive, Gli antag conf 57, Gli cytotox 64 and Wnt3a cs inactive.
For C=C1C(=O)O[C@H]2[C@H]1[C@H](OC(=O)CC(=O)O[C@@H]1C[C@@H](C)[C@@H]3C=CC(=O)[C@@]3(C)[C@H]3OC(=O)C(=C)[C@H]13)C[C@@H](C)[C@H]1C=CC(=O)[C@]12C the results were esBAF inh inactive, 697 NFkB inh inactive, Jurkat NFkB inh inactive, Gli-Sufu antag inactive, SMARCA2 act inactive, Gli antag conf inactive, Gli cytotox 35 and Wnt3a cs inactive.
`Nc1ccc(C2(c3ccc(N)cc3)CN3CCC2CC3)cc1` gave esBAF inh inactive, 697 NFkB inh inactive, Jurkat NFkB inh inactive, Gli-Sufu antag 71, SMARCA2 act inactive, Gli antag conf inactive, Gli cytotox inactive and Wnt3a cs inactive.
Screening N#Cc1ccc(-c2ccc([C@@H]3[C@H]4CN(C(=O)Cc5ccccc5)CCCCN4[C@H]3CO)cc2)cc1 returned esBAF inh inactive.
`Cc1cccc(S(=O)(=O)N2[C@@H]3c4ccc(-c5ccccc5)c(=O)n4C[C@H]2[C@H](CO)[C@H]3C(=O)O)c1` gave esBAF inh inactive.
COC(=O)[C@H]1[C@H](CO)[C@H]2Cn3c(ccc(-c4ccccc4)c3=O)[C@@H]1N2CC1CC1 was read as esBAF inh inactive.
`CC1CCOC(=O)C=CC=CC(=O)OC2CC3OC4C5OC5(C)C(O)CC4(COC(=O)C1O)C2(C)C31CO1` (stereo not drawn) gave Gli-Sufu antag 91, SMARCA2 act inactive, Gli antag conf 93, Gli cytotox 77 and Wnt3a cs 103.
For C=C1[C@@H](C)[C@H]2[C@H](Cc3ccccc3)NC(=O)[C@]23OC(=O)/C=C/[C@H](O)CCC[C@@H](C)C/C=C/[C@H]3[C@@H]1O the results were esBAF inh inactive, 697 NFkB inh inactive, Jurkat NFkB inh inactive, Gli-Sufu antag 57, SMARCA2 act inactive, Gli antag conf inactive, Gli cytotox 46 and Wnt3a cs 58.
CC(=O)O[C@H]1C(=O)[C@@]2(C)C([C@H](OC(=O)c3ccccc3)[C@]3(O)C[C@H](O)C(C)=C1C3(C)C)[C@]1(OC(C)=O)CO[C@@H]1C[C@H]2O (stereo partly drawn) was read as esBAF inh inactive, 697 NFkB inh inactive, Jurkat NFkB inh inactive, Gli-Sufu antag inactive and SMARCA2 act inactive.
`COc1ccc(-c2cc(-c3ccccc3)[n+](C)c(-c3ccccc3)c2)cc1` gave 697 NFkB inh inactive, Jurkat NFkB inh inactive, Gli-Sufu antag inactive and SMARCA2 act inactive.
Screening CN1C(=O)C(=Cc2ccccc2OCc2ccc(Cl)cc2)C(=O)N(C)C1=O returned 697 NFkB inh inactive, Jurkat NFkB inh inactive, Gli-Sufu antag inactive and SMARCA2 act inactive.
For Cc1nc2ncnn2c(C)c1CCC(=O)N1CCC2(CC1)OCCO2 the results were 697 NFkB inh inactive, Jurkat NFkB inh inactive, Gli-Sufu antag inactive and SMARCA2 act inactive.
Screening CN1/C(=C\C=Nc2ccccc2)C(C)(C)c2ccccc21 returned esBAF inh inactive, 697 NFkB inh inactive, Jurkat NFkB inh inactive, Gli-Sufu antag 59, SMARCA2 act inactive, Gli antag conf 59, Gli cytotox 27 and Wnt3a cs inactive.
COC(=O)C1=C(c2ccc(-c3ccccc3)c(F)c2)C[C@@H]2CC[C@H]1N2C(=O)N1CCCCC1 was read as esBAF inh inactive, 697 NFkB inh inactive, Jurkat NFkB inh inactive, Gli-Sufu antag inactive and SMARCA2 act inactive.
`C/C=C/c1ccc([C@@H]2[C@H](CO)N3CCCCN(C(=O)Cc4cccnc4)C[C@@H]23)cc1` gave esBAF inh inactive.
O=C(O)C[C@@H]1CC[C@H]2NC[C@H](O)COC[C@@H]2O1 was read as esBAF inh inactive.
CNP1(NC)=NC(C(F)(F)F)=NC(C(F)(F)F)=N1 was read as 697 NFkB inh inactive, Jurkat NFkB inh inactive, Gli-Sufu antag 56, SMARCA2 act inactive, Gli antag conf inactive, Gli cytotox inactive and Wnt3a cs inactive.

Screening results from PubChem.
